Laboratory results published in PubChem BioAssay (Tox21).
Inconclusive results are not listed. The source made the active and inactive calls. Unless noted, calls come from the whole dose curve.

Experiments:
[1] = qHTS assay to identify small molecule agonists of the vitamin D receptor (VDR) signaling pathway - cell viability counter screen (AID 743224; active = well fitted curve in the direction sought with a large enough effect in the repeat runs; an effect the other way counts as inactive or inconclusive; note: series mostly up to about 63 µM; nearly all actives have a fitted effect of over 50% in size)
Procedure, shortened: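 VDR-bla cells, 4 h after plating, exposed to compounds for 16 h at 37C; viability then read in the same wells as CellTiter-Glo luminescence after 30 min at room temperature, following the bla FRET read.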

[2] = qHTS assay to identify small molecule agonists of the NFkB signaling pathway - cell viability counter screen (AID 1159515); note: series mostly up to about 61 µM; nearly all actives have a fitted effect of over 55% in size
Procedure, shortened: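 NFkB-bla ME-180 cells, 2,000/well, plated overnight at 37 C; compound added for 5 hr at 37 C. Viability read in the same wells as the bla reporter, by CellTiter-Glo luminescence after 30 min at room temperature.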

[3] = qHTS assay to identify small molecule agonists of the endoplasmic reticulum stress response signaling pathway (AID 1159516; active = well fitted activation curve with a large enough effect in the signal ratio in the repeat runs, not every such curve was filed as active; the % refers to the signal ratio; note: potency is the fitted concentration of half-maximal effect)
Procedure, shortened: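 CellSensor ESRE-bla HeLa cells, 1,500 per well, plated overnight, then exposed to compounds for 5 hr at 37 C. Beta-lactamase reporter read with LiveBLAzer B/G FRET substrate after 2 hr at room temperature, 405 nm excitation, 460 and 530 nm emission.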

[4] = qHTS assay to identify small molecule agonists of the endoplasmic reticulum stress response signaling pathway - cell viability counter screen (AID 1159517);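 note: HeLa cells carrying an ER stress response element beta-lactamase reporter; series mostly up to about 61 µM; nearly all actives have a fitted effect of over 50% in size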
Procedure, shortened: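 Luminescence readout: CellTiter-Glo, 30 min RT, same wells as the ESRE-bla reporter read. HeLa ESRE-bla, 1,500 cells/well, o/n 37 C; cpd 5 hr 37 C/5% CO2.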

[5] = qHTS assay to identify small molecule antagonists of the retinoid-related orphan receptor gamma (ROR-gamma) signaling pathway - cell viability counter screen (AID 1159520; active = well fitted curve in the direction sought with a large enough effect in the repeat runs; an effect the other way counts as inactive or inconclusive; note: nearly all actives have a fitted effect of over 50% in size)
Procedure, shortened: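 Tet-on ROR gamma CHO cells (1,000/well) were plated 4 hr, given compounds in DMSO for 2 hr at 37 C, then induced with 1 uM final doxycycline for 16 hr. Viability was read as ATP by CellTiter-Glo luminescence after 30 min.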

[6] = target: Nuclear receptor ROR-gamma (Homo sapiens) (UniProt P51449); test: qHTS assay to identify small molecule antagonists of the retinoid-related orphan receptor gamma (ROR-gamma) signaling pathway (AID 1159521; active = well fitted curve in the direction sought with a large enough effect in the repeat runs; an effect the other way counts as inactive or inconclusive;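 note: CHO cells with doxycycline inducible ROR-gamma driving an RORE luciferase reporter; top concentration of the series differs between compounds; nearly all actives have a fitted effect of over 50% in size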)
Procedure, shortened: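 Test compounds were applied to Tet-on RORγ CHO cells 2 h ahead of doxycycline hyclate (1 uM final). Luciferase reporter activity was quantified by luminescence after 16 h at 37 C and 5% CO2.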

[7] = qHTS assay to identify small molecule agonists of the AP-1 signaling pathway - cell viability counter screen (AID 1159525); note: nearly all actives have a fitted effect of over 55% in size
Procedure, shortened: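 ME-180 AP-1-bla, 2500 cells/well, Opti-MEM + 0.5% dialyzed FBS; overnight 37 °C; cpd 15-pt titration, 5 h 37 °C; CellTiter-Glo 30 min RT; luminescence read; normalised to TOAB and DMSO controls.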

[8] = qHTS assay to identify small molecule agonists of the AP-1 signaling pathway (AID 1159526); note: potency is the fitted concentration of half-maximal effect
[9] = target: Retinoic acid receptor RXR-alpha (Homo sapiens) (UniProt P19793); test: qHTS assay to identify small molecule agonists of the RXR signaling pathway (AID 1159527); note: nearly all actives have a fitted effect of over 35% in size; note: potency is the fitted concentration of half-maximal effect
Procedure, shortened: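 Using 9-cis retinoic acid as the reference agonist, chemicals were tested in HEK 293T cells […] for 16 hr; substrate loading lasted 2 hr at room temperature.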

[10] = qHTS assay to identify small molecule antagonists of the vitamin D receptor (VDR) signaling pathway - cell viability counter screen (AID 743225; active = well fitted curve in the direction sought with a large enough effect in the repeat runs; an effect the other way counts as inactive or inconclusive; note: nearly all actives have a fitted effect of over 50% in size)
Procedure, shortened: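 Compounds were pinned onto VDR-bla HEK 293T cells together with 1-alpha,25-dihydroxyvitamin D3 at 3 nM final. After 16 h at 37C and 5% CO2 plus the reporter readout, cell viability was measured by CellTiter-Glo luminescence (30 min, room temperature).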

Measured: Potency

Retinoic acid receptor RXR-alpha (Homo sapiens), sequence (P19793 whole entry, looked up): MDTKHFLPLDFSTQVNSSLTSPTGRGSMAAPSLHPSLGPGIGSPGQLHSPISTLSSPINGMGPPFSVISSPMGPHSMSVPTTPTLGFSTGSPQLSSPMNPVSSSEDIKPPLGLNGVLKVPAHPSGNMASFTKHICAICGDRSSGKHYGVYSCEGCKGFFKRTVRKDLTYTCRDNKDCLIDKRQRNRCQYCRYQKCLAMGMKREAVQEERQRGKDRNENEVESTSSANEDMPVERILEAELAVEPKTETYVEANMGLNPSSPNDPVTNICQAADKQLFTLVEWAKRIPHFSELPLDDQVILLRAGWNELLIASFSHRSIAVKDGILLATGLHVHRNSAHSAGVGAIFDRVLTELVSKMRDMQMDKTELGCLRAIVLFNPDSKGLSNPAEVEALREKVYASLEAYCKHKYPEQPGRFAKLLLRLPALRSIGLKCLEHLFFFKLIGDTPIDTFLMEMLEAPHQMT

C=CCOC(=O)C(C)(C)OC(=O)c1cc(-n2c(=O)cc(C(F)(F)F)n(C)c2=O)ccc1Cl
not listed: [10]
inactive: all other assays above

CCC1(CC)C(=O)NC(=O)NC1=O
not listed: [10]
inactive: all other assays above

O=C1NC(=O)C(=O)C(=O)N1
not listed: [1] | [10]
inactive: all other assays above

CN(C)N
not listed: [1] | [10]
inactive: all other assays above

O=C(O)C(F)(F)C(F)(F)C(F)(F)C(F)(F)C(F)(F)C(F)(F)C(F)(F)C(F)(F)F
active: [9] 21.9 µM
not listed: [10]
inactive: all other assays above

COCc1cnc(C2=NC(C)(C(C)C)C(=O)N2)c(C(=O)O)c1 (centres undefined)
not listed: [10]
inactive: all other assays above

O=C(O)c1cc(Cl)ccc1Cl
not listed: [1] | [10]
inactive: all other assays above

CCCCCBr
not listed: [1] | [10]
inactive: all other assays above

CCCCCCCCCCCCN(C)C
not listed: [10]
inactive: all other assays above

N#CC(C#N)=C(C#N)C#N
not listed: [10]
inactive: all other assays above

CCC1(CCC(C)C)C(=O)NC(=O)NC1=O
not listed: [10]
inactive: all other assays above

CCCCC(CC)COC(=O)c1c(Br)c(Br)c(Br)c(Br)c1C(=O)OCC(CC)CCCC (centres undefined)
not listed: [10]
inactive: all other assays above

C[N+](C)(C)CC1CO1 (centres undefined)
not listed: [1] | [10]
inactive: all other assays above

COc1ccc(C(=O)c2c(C)n(CCN3CCOCC3)c3ccccc23)cc1
not listed: [1] | [9] | [10]
inactive: all other assays above

CON(C)C(=O)Nc1ccc(Cl)cc1
not listed: [10]
inactive: all other assays above

Nc1ccc2c(c1)Cc1ccccc1-2
not listed: [1] | [10]
inactive: all other assays above

O=C1CC[C@@]2(O)[C@H]3Cc4ccc(O)c5c4[C@@]2(CCN3CC2CC2)[C@H]1O5
not listed: [1] | [10]
inactive: all other assays above

C=CCOCC1CO1 (centres undefined)
not listed: [10]
inactive: all other assays above

CCCCCCCCP(=O)(O)O
not listed: [10]
inactive: all other assays above

CC(=O)NNc1ccccc1
not listed: [1] | [9] | [10]
inactive: all other assays above

CC(Cl)C(=O)O (centres undefined)
not listed: [10]
inactive: all other assays above

CCCSP(=S)(OCC)Oc1ccc(SC)cc1 (centres undefined)
not listed: [1] | [9] | [10]
inactive: all other assays above

CC(Cc1ccccc1)NCc1ccccc1Cl (centres undefined)
active: [8] 23.9 µM
not listed: [1] | [10]
inactive: all other assays above

CCOC(=O)c1cncn1C(C)c1ccccc1 (centres undefined)
not listed: [1] | [10]
inactive: all other assays above

O=C([O-])c1ccccn1.O=C([O-])c1ccccn1.O=C([O-])c1ccccn1.[Cr+3]
not listed: [10]
inactive: all other assays above

c1ccc2c(c1)-c1cccc3cccc-2c13
active: [3] 49 µM
not listed: [10]
inactive: all other assays above

COc1ccc2c(c1OC)C(=O)O[C@H]2[C@@H]1c2cc3c(cc2CCN1C)OCO3
not listed: [10]
inactive: all other assays above

FC(Cl)(Cl)C(F)(Cl)Cl
not listed: [10]
inactive: all other assays above

CCC1(C2=NCCN2)Cc2ccccc2O1 (centres undefined)
not listed: [10]
inactive: all other assays above

SCc1ccccc1
not listed: [10]
inactive: all other assays above

CC(C)CCCCCCCOC(=O)c1ccccc1C(=O)OCCCCCCCC(C)C
not listed: [1] | [9] | [10]
inactive: all other assays above

CN1CC[C@]23c4c5ccc(O)c4O[C@H]2[C@@H](O)CC[C@H]3[C@H]1C5
not listed: [10]
inactive: all other assays above

CN1CC[C@]23c4c5ccc(O)c4O[C@H]2[C@@H](O)C=C[C@H]3[C@H]1C5
not listed: [10]
inactive: all other assays above

CC[N+]1(C)CCCC(OC(=O)C(O)(c2ccccc2)c2ccccc2)C1 (centres undefined)
not listed: [10]
inactive: all other assays above

O=C(O)C(Cl)(Cl)Br
not listed: [10]
inactive: all other assays above

CC[N+]1(CCOC(=O)C(O)(c2ccccc2)c2ccccc2)CCCCC1
not listed: [1] | [10]
inactive: all other assays above

CC(=O)OC(c1ccccc1)C(Cl)(Cl)Cl (centres undefined)
not listed: [1] | [10]
inactive: all other assays above

O=C(Cc1ccccc1)c1ccccc1
not listed: [1] | [10]
inactive: all other assays above

Cc1nc(N(C)C)nc(OC(=O)N(C)C)c1C
not listed: [10]
inactive: all other assays above

O=C(Cl)OCCOCCOC(=O)Cl
active: [9] 2.19 µM
not listed: [10]
inactive: all other assays above

COc1ccc(C(O)(c2cncnc2)C2CC2)cc1 (centres undefined)
inactive: all assays above

COC1CC(=C(c2cccs2)c2cccs2)C[N+](C)(C)C1 (centres undefined)
inactive: all assays above

NC(=O)CF
inactive: all assays above

C=C(Cl)Cl
inactive: all assays above

O=S(=O)(c1ccccc1)c1ccccc1
not listed: [10]
inactive: all other assays above

CCOP(=O)(SC(C)CC)N1CCSC1=O (centres undefined)
active: [9] 11 µM
inactive: all other assays above

C[C@H]1[C@@H]2Cc3ccc(O)cc3[C@@]1(C)CCN2C
inactive: all assays above

CC1(C)CC(=O)CC(C)(C)N1[O]
inactive: all assays above

CCCCCl
inactive: all assays above

O=C(O)COc1cc(Cl)c(Cl)cc1Cl
active: [9] 24.6 µM
inactive: all other assays above
